PubChem BioAssay (NCATS)
“And” between values parts separate entries of the source, which are not always exact repeats. Identical values can stand only once. Inconclusive results are not listed. The source made the active and inactive calls. Calls come from the whole dose curve; as a rule, active = well fitted inhibition curve with a large enough effect; inconclusive = small, poorly fitted or top-dose-only effect; inactive = flat fitted curve, though single readings scatter. Positions of bridges follow the written chain, without caps; N, C: chain ends. Non-standard residues stand in square brackets, D forms with d. Residues, ends and D or L forms follow the SMILES beside them. ξ: configuration not given here. *: point of attachment. Octanoyl(6-Me) = CCC(C)CCCCC(=O)*; ξThr(3R) = C[C@@H](O)C(N)C(=O)O; dDab = NCC[C@@H](N)C(=O)O; Dab = NCC[C@H](N)C(=O)O

Key:
[1] = test system: KB-3-1; test: Cytotoxic Profiling of Annotated Libraries Using Quantitative High-Throughput Screening (AID 1296008); conditions: Five cell lines viability, CellTiter-Glo ATP luminescence, 48-72 h; max response: hits give low values
In short: (§1)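 Cytotoxicity was measured as CellTiter-Glo ATP luminescence, read after 10 min at room temperature. Compound treatment of the cells lasted 48 or 72 hr at 37 degrees Celsius in a qHTS format.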

[2] = test system: NIH3T3; test: as above; conditions: Five cell lines viability, CellTiter-Glo ATP luminescence, 48-72 h; max response: hits give low values
In short: as §1

[3] = test system: HACAT; test: qHTS assay to identify novel small-molecules to repurpose for Merkel cell carcinoma treatment (AID 1296009); conditions: MCC and control cell lines, CellTiter-Glo viability, 72 h; at 44.8 µM (top of the series) unless noted
In short: (§2)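 Cell viability, measured as CellTiter-Glo luminescence, was normalized between DMSO and no-cell wells. The cells had been exposed to 8- or 11-point compound dilutions for 72 hr at 37 degree celsius.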

[4] = test system: MCC-13; test: as above; conditions: MCC and control cell lines, CellTiter-Glo viability, 72 h; series mostly up to 46 µM
In short: as §2

[5] = test system: MCC-26; test: as above; conditions: MCC and control cell lines, CellTiter-Glo viability, 72 h; series mostly up to 46 µM
In short: as §2

[6] = test system: MKL-1; test: as above; conditions: MCC and control cell lines, CellTiter-Glo viability, 72 h; series mostly up to 46 µM
In short: as §2

[7] = test system: MKL-2; test: as above; conditions: MCC and control cell lines, CellTiter-Glo viability, 72 h; series mostly up to 46 µM
In short: as §2

[8] = test system: UISO; test: as above; conditions: MCC and control cell lines, CellTiter-Glo viability, 72 h; series mostly up to 46 µM
In short: as §2

[9] = test system: NIH3T3; test: as above; conditions: MCC and control cell lines, CellTiter-Glo viability, 72 h; at 44.8 µM (top of the series) unless noted
In short: as §2

[10] = test system: HEK293T; test: as above; conditions: MCC and control cell lines, CellTiter-Glo viability, 72 h; series mostly up to 44.8 µM
In short: as §2
% is set by controls: 0 for no effect and ±100 for the full control effect; potency is the fitted concentration of half-maximal effect.
Note: nearly all actives have a fitted effect of over 60% in size.

CN[C@H](CC(C)C)C(=O)N[C@H]1C(=O)N[C@@H](CC(N)=O)C(=O)N[C@@H]2C(=O)N[C@H]3C(=O)N[C@H](C(=O)N[C@H](C(=O)O)c4cc(O)cc(O)c4-c4cc3ccc4O)[C@H](O)c3ccc(c(Cl)c3)Oc3cc2cc(c3O[C@@H]2O[C@H](CO)[C@@H](O)[C@H](O)[C@@H]2O[C@H]2C[C@](C)(N)[C@H](O)[C@H](C)O2)Oc2ccc(cc2Cl)[C@H]1O
inactive: max response [1] 5.98% | max response [2] -4.89% | outcome [3] | Potency [4] | Potency [5] | Potency [6] | Potency [7] | Potency [8]

COc1ccc([C@@H]2CNC(=O)C2)cc1OC1CCCC1
inactive: outcome [1] | outcome [2] | outcome [3] | Potency [4] | Potency [5] | Potency [6] | outcome [9]

CC(=O)NC(CS)C(=O)O (stereo unspecified)
inactive: max response [1] -3.44% | max response [2] -5.75% | outcome [3] | Potency [4] | Potency [5] | Potency [6] | Potency [7] | Potency [8]

CCCCCCCN(CC)CCCC(O)c1ccc(NS(C)(=O)=O)cc1 (stereo unspecified)
inactive: max response [1] -6.17% | max response [2] -1.95% | outcome [3] | Potency [4] | Potency [5] | Potency [6] | Potency [7] | Potency [8]

CC(=O)O[C@H]1C[C@@H]2CC[C@H]3[C@H]4C[C@H]([N+]5(C)CCCCC5)[C@@H](OC(C)=O)[C@@]4(C)CC[C@@H]3[C@@]2(C)C[C@H]1[N+]1(C)CCCCC1
inactive: outcome [1] | max response [2] -1.21% | outcome [3] | Potency [4] | Potency [5] | Potency [6] | Potency [7] | Potency [8]

O=C1NC(O)CCN1[C@@H]1O[C@H](CO)[C@H](O)[C@H]1O (stereo partly specified)
inactive: max response [1] -2.55% | max response [2] 1.52% | outcome [3] | Potency [4] | Potency [5] | Potency [6] | Potency [7] | Potency [8]

CC(C)c1cnn2c(NCc3ccccc3)cc(NCCCCCCN)nc12
inactive: max response [1] 3.97% | max response [2] 0.624% | outcome [3] | Potency [4] | Potency [5] | Potency [8]

CC(C)(O)[C@H]1CC[C@@](C)([C@H]2[C@@H](O)C[C@@]3(C)[C@@H]4C[C@H](O[C@@H]5O[C@H](CO)[C@@H](O)[C@H](O)[C@@H]5O)[C@H]5C(C)(C)[C@@H](O[C@@H]6OC[C@@H](O)[C@H](O)[C@@H]6O)CC[C@@]56C[C@@]46CC[C@]23C)O1
inactive: max response [1] 2.16% | outcome [2] | Potency [4] | Potency [5] | Potency [6] | Potency [7] | outcome [9] | Potency [8]

COc1ccc2cc([S+]([O-])Cc3ncc(C)c(OC)c3C)nc2c1
inactive: outcome [1] | max response [2] -6.22% | Potency [4] | Potency [5] | Potency [6]

c1cc(CN2CCCNCCNCCCNCC2)ccc1CN1CCCNCCNCCCNCC1
inactive: max response [1] -8.95% | max response [2] -1.27% | Potency [10] | Potency [4] | Potency [6] | Potency [7] | Potency [8]

CCN1CCN(C(=O)N[C@H](C(=O)N[C@@H]2C(=O)N3C(C(=O)O)=C(CSc4nnnn4C)CS[C@@H]23)c2ccc(O)cc2)C(=O)C1=O
inactive: outcome [1] | max response [2] 3.36% | outcome [10] inactive [at 9.27 µM] | activity change, negative = cytotoxicity [4] 4.78% [at 9.22 µM] | activity change, negative = cytotoxicity [5] -6.39% [at 9.22 µM] | activity change, negative = cytotoxicity [6] 8.33% [at 9.22 µM] | activity change, negative = cytotoxicity [7] -17.3% [at 9.22 µM] | activity change, negative = cytotoxicity [8] -1.23% [at 9.22 µM]

FC(F)c1nc2ccccc2n1-c1nc(N2CCOCC2)nc(N2CCOCC2)n1
inactive: Potency [4]
active: Potency [1] 2.59 µM | Potency [2] 662 nM and 1.64 µM

CCC(C)CCCCC(=O)N[C@@H](CCN)C(=O)NC(C(=O)N[C@H](CCN)C(=O)N[C@@H]1CCNC(=O)C([C@@H](C)O)NC(=O)[C@@H](CCN)NC(=O)[C@@H](CCN)NC(=O)[C@@H](CC(C)C)NC(=O)[C@H](Cc2ccccc2)NC(=O)[C@H](CCN)NC1=O)[C@@H](C)O (stereo partly drawn) ({Octanoyl(6-Me)}-[Dab][ξThr(3R)][dDab][dDab][Dab]F[dL][dDab][dDab][ξThr(3R)]; lactam 4-C)
inactive: max response [1] 0.786% | outcome [2] | Potency [10] | Potency [4] | Potency [5] | Potency [6] | Potency [7] | outcome [9] | Potency [8]

CCCCCCCCCCCC(CC1OC(=O)C1CCCCCC)OC(=O)C(CC(C)C)NC=O (stereo unspecified)
inactive: max response [1] 7.07% | max response [2] 0.608% | outcome [3] | Potency [4] | Potency [6] | Potency [8]

NC(=O)Nc1cc(-c2ccc(CN3CCOCC3)cc2)sc1C(N)=O
active: Potency [1] 7.43 µM | Potency [2] 0.662 µM
inactive: Potency [4]

Cc1cncc2cccc(S(=O)(=O)N3CCCN(C(=O)CN)C[C@@H]3C)c12
inactive: max response [1] -18.7% and -19.4% | Potency [10] | Potency [5] | Potency [7] | Potency [8]
active: Potency [2] 26.4 µM

COC(=O)[C@H](CCCN=C(N)N)NS(=O)(=O)c1ccc(C)cc1
inactive: max response [1] -0.67% | max response [2] 2.63% | Potency [10] | Potency [4] | Potency [5] | Potency [6] | Potency [7] | Potency [8]

C[C@@H]1C(=O)O[C@H]2CC34[C@H]5C[C@@H](C(C)(C)C)C36[C@H](OC(=O)[C@@H]6O)O[C@@]4(C(=O)O5)[C@]21O (stereo partly specified)
inactive: max response [1] 2.09% | outcome [2] | outcome [3] | Potency [4] | outcome [9] | Potency [8]

C=CC1=C(C(=O)O)N2C(=O)[C@@H](NC(=O)C(=NO)c3csc(N)n3)[C@H]2SC1
inactive: max response [1] 4.36% | outcome [2] | Potency [4] | Potency [5] | Potency [6] | Potency [7] | outcome [9] | Potency [8]

O=C1NC(=O)[C@@H](c2cn3c4c(cccc24)CCC3)[C@H]1c1c[nH]c2ccccc12
inactive: outcome [3]
active: Potency [1] 0.833 µM | Potency [2] 2.09 µM | Potency [4] 3.32 µM | Potency [7] 23.5 µM | Potency [8] 1.18 µM
